Results filed as inconclusive are left out. The source made the active and inactive calls. Calls follow the shape of the dose curve; as a rule, active = well fitted curve in the direction sought with a large enough effect; inconclusive = small, poorly fitted or top-dose-only effect, or another doubt; inactive = no such curve, though single readings can be large; an effect the other way counts as inactive or inconclusive.
Experiments:
[1] = qHTS of pediatric cancer cell lines to identify multiple opportunities for drug repurposing: Primary screen for MG 63 (6-TG R) cells (AID 1347105); also: nearly all actives have a fitted effect of over 50% in size
Method in brief: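 Luminescence from CellTiter-Glo served as readout of metabolically active cells after 48 h compound exposure. Titrations: MIPE 11-point, from 0.78 nM; NPC 8-point, from 0.59 nM (final). Concentration-response curves came straight from the primary screen.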

[2] = qHTS of pediatric cancer cell lines to identify multiple opportunities for drug repurposing: Primary screen for control Hh wild type fibroblast cells (AID 1347106);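 also: series mostly up to about 46 µM; a drop in luminescence marks cytotoxicity and a rise apparent proliferation; nearly all actives have a fitted effect of over 55% in size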
Method in brief: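 Cells (500-1,000/well) in growth media were settled 5 h at 37 degrees C, then given compounds for 48 h. Viability was read as CellTiter-Glo luminescence. Primary runs used MIPE at 11 points (0.78 nM-46 µM) and NPC at 8 points (0.59 nM-46 µM); follow-ups used 11 points.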

[3] = qHTS of pediatric cancer cell lines to identify multiple opportunities for drug repurposing: Primary screen for Rh30 cells (AID 1347107); also: series mostly up to about 46 µM; nearly all actives have a fitted effect of over 75% in size
Method in brief: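 Cells (500-1,000/well) rested 5 h, then received compounds for 48 h; metabolically active cells were measured by CellTiter-Glo luminescence. Final concentrations spanned up to 46 µM (MIPE, 11-point) or 0.59 nM-46 µM (NPC, 8-point) in primary screens, 11-point in follow-ups.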

Measured: Potency

CN(C)CCc1c[nH]c2ccc(O)cc12
inactive: all assays above

Reference: PubChem BioAssay (NCATS)
